Rows were chosen to be rich in hits. Some 3.4% of all compounds tested hit in one or more screens of this group.
VDR inh – blocks the human vitamin D receptor | P11473 | VDR-SRC2-3 peptide fluorescence polarization, 2 h | Potency, µM, actives largely listed as inhibitors | 400,000 compounds, 0.93% hits
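Inhibition of the VDR/SRC2-3 peptide interaction is quantified by fluorescence polarization. Compounds (23 nl, pintool) incubate with the reagents for 2 hours at ambient room temperature.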
GLS inh – glutaminase GLS (human) inhibition; O94925; GLS enzymatic activity, qHTS titration; Potency, µM (titrated, usually from 45.5 µM), actives largely listed as inhibitors; 410,000 compounds, 0.21% hits; AID 624170
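Assay buffer: 45 mM KH2PO4 pH 8.2, 0.02% Tween-20. hKGA acts on L-glutamine (1 mM solution added); product glutamate is reported by an oxidase/peroxidase Amplex Red coupling, with fluorescence taken at baseline and 30 min.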
GCN5L2 inh – blocks human GCN5L2 histone acetyltransferase; Q92830; GCN5L2 HAT assay, ThioGlo1 CoA-SH fluorescence; Potency, µM (series often up to 58.9 µM), usual class: inhibitors; 390,000 compounds, 0.21% hits; AID 504327
Target sequence (Q92830 whole entry, looked up): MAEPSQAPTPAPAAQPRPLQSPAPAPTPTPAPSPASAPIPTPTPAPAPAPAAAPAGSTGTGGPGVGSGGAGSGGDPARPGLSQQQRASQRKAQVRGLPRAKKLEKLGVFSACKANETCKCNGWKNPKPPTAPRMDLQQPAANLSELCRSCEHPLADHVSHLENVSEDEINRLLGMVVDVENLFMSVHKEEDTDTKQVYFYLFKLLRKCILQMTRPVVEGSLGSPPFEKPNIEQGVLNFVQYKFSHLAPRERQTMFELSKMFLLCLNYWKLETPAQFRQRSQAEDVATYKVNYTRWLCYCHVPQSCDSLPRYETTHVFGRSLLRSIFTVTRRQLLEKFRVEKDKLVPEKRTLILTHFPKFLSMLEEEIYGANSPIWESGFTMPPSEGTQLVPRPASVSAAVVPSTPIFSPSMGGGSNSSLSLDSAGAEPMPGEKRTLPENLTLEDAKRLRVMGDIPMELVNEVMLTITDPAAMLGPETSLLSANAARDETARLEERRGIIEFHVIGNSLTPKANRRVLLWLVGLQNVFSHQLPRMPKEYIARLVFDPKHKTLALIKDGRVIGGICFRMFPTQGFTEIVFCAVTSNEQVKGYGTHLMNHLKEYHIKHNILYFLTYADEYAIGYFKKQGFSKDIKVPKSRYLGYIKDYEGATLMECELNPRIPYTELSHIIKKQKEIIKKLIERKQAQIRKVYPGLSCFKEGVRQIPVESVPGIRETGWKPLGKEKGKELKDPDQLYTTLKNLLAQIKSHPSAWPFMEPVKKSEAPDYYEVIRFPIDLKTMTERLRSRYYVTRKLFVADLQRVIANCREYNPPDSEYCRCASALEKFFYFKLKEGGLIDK
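GCN5L2 (20 nM) in 50mM HEPES pH 7.5, 0.1mM EDTA, 0.01% Tween-20 preincubated 15 min with compounds at room temperature. Reaction started with H3(1-25) 75uM, acetyl-CoA 70uM, ThioGlo1 50uM; CoA-thiol fluorescence (Ex340/Em540) read at 0 and 20 min.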
PKM2 activator – PKM2 (human) enzyme activation; P14618; purified PKM2, Kinase-Glo ATP luminescence, activation; response scale: 0% is enzyme alone, no compound; Potency, µM (highest dose often 57.5 µM), hits mostly activators; 260,000 compounds, 0.34% hits; note: nearly all actives have a fitted effect of over 55% in size
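Purified hPK-M2 (>95%) run at intermediate activity with 0.1 mM ADP and 0.5 mM PEP in 50 mM imidazole pH 7.2, KCl, MgCl2; 1 h room temperature. ATP formed read by Kinase-Glo luminescence; normalized to uninhibited and no-enzyme controls.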
PLK1 PBD block – blocks phosphopeptide binding to human PLK1 polo-box domain; Plk1 PBD binding of FITC phosphopeptide, fluorescence polarization; Potency, µM, most hits filed as inhibitors; P53350; 360,000 compounds, 2.8% hits; note: series mostly up to about 57 µM; nearly all actives have a fitted effect of over 65% in size
Mito fusion act – blocks mitochondrial division or promotes mitochondrial fusion; S. cerevisiae fusion-defective mutant growth rescue, CellTiterGlo 48 h; Potency, µM (series often up to 46.1 µM), most hits filed as activators; 320,000 compounds, 0.23% hits; note: nearly all actives have a fitted effect of over 45% in size
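Growth-rescue viability read-out: after 48 h at the non-permissive 37C in glycerol/ethanol YPEG, yeast mitochondrial fusion mutants are measured by CellTiterGlo luminescence; compounds (23 nl pinned per well) restoring growth score as division inhibitors or fusion activators.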
TbPYK confirm – Trypanosoma brucei pyruvate kinase inhibition, cherry-pick confirmation; AID 720569; 890 compounds, 67% hits; shares compounds with PLK1 PBD block; recombinant TbPYK, Kinase-Glo ATP luminescence; Potency, µM (doses to about 76.9 µM), hits mostly inhibitors; note: nearly all actives have a fitted effect of over 70% in size
TbPYK orthogonal – inhibits T. brucei pyruvate kinase in orthogonal ADP-Glo assay; shares compounds with PLK1 PBD block; recombinant TbPYK, ADP-Glo luminescence, 60 min; Potency, µM (highest dose often 76.9 µM), actives largely listed as inhibitors; 890 compounds, 62% hits; AID 720584; note: nearly all actives have a fitted effect of over 75% in size
Hits are given with their value; - = inactive; ? = inconclusive; . = no result given; [ ] = remark or other dose. Calls come from the whole dose curve; as a rule, active = well fitted curve in the direction sought with a large enough effect; inconclusive = small, poorly fitted or top-dose-only effect, or another doubt; inactive = no such curve, though single readings can be large; an effect the other way counts as inactive or inconclusive.

SMILES	VDR inh	GLS inh	GCN5L2 inh	PKM2 activator	PLK1 PBD block	Mito fusion act	TbPYK confirm	TbPYK orthogonal
CC(C)c1cc2c(c(O)c1O)[C@@]13CCCC(C)(C)C1CC2OC3=O (stereo not given in full)	?	-	?	-	6.7µM	-	1.8µM	3.5µM
Cc1ccc(S(=O)(=O)NNc2ccccc2)c(C)c1	?	-	?	-	21µM	-	16µM	?
CN(C(=O)c1cccc(NC(=O)Cc2ccc(NC(=O)C3CCN(C(=O)C4CC4)CC3)cc2)c1)C1CCC1	-	-	.	.	-	.	.	.
C=CCN1CCN(C(c2ccccc2)c2nnnn2CCC(C)C)CC1 (stereo not given)	?	?	-	-	2.7µM	-	-	-
CC(C)(C)OC(=O)C[C@@H]1C/C=C\C[C@H](CC(=O)N(CCO)Cc2ccccc2)C(=O)NCCOC1=O	-	-	-	.	-	.	.	.
O=C1N=C(c2ccccc2)S/C1=C\c1cccs1	?	-	-	-	24µM	-	4.5µM	6.3µM
CSc1nsc(SC)c1NC(=O)N1CCCC1	-	-	-	-	-	-	?	31.6µM
CC(=O)C(Sc1nn(C)c(=S)s1)C(=O)Nc1ccccc1 (stereo not given)	79µM	-	?	-	27µM	-	20µM	28µM
COC(=O)c1ccc(C2Nc3ccc(/C(C)=N/NC(=O)C(OC)c4ccccc4)cc3C3C=CCC32)cc1 (stereo not given)	-	-	-	-	-	-	?	?
C=C1CC[C@H](O)C/C1=C/C=C1\CCC[C@]2(C)C([C@H](C)CCCC(C)(C)O)CC[C@@H]12 (stereo not given in full)	-	.	-	.	.	.	.	.
Cc1nonc1C(=O)N/N=C/c1ccc(O)c(O)c1	-	?	-	-	-	-	?	-
CS(=O)(=O)N1CCN(c2ccc([N+](=O)[O-])cc2C(F)(F)F)CC1	?	-	-	-	-	-	?	?
Cc1cccc2nc(=S)n(C(=O)c3ccco3)n12	-	-	-	-	-	?	.	.
Cc1ccc(/C=C/C(=O)c2ccc(C)cc2)cc1	?	-	-	-	-	-	.	.
Cc1c(C)c2ccc(OCC(=O)NC(Cc3ccc(Cl)cc3)C(=O)O)cc2oc1=O (stereo not given)	-	-	-	-	-	-	.	.
O=C1NC(=O)/C(=C\c2ccc(O)cc2O)S1	-	?	-	-	-	-	28µM	28µM
O=C(CSc1nccn1Cc1ccc(F)cc1)Nc1ccc2c(c1)OCCO2	-	-	-	.	.	.	.	.
Cn1ncc(Br)c1C(=O)NC(=S)N1CCN(c2ccccn2)CC1	-	-	-	-	-	-	28.2µM	31.6µM
CCN(CC)Cc1cc(O)c(CN(CC)CC)cc1O	-	15.8µM	-	-	4.23µM	-	-	10µM
CCc1nnc2c(Nc3ccc(N(CC)CC)cc3C)nc3ccccc3n12	-	-	-	.	.	.	.	.
CCCS(=O)(=O)c1cscc1NC(=O)c1c(-c2c(F)cccc2Cl)noc1C	-	-	-	-	-	-	12.6µM	14.1µM
CCOC(=O)c1sc(NC(=O)c2cc3nc(-c4ccccc4)cc(C(F)(F)F)n3n2)c(C(=O)OCC)c1C	-	-	-	.	.	.	.	.
CS(=O)(=O)c1ccc2nc(NC(=O)c3ccccc3Br)sc2c1	-	-	-	-[11.5 µM]	-	-	.	.
O=C1NC(c2cccs2)Nc2sc3c(c21)CCCC3 (stereo not given)	-	-	-	-	?	-	-	-
CCCCn1cc(S(=O)(=O)c2ccc(F)cc2)c(=O)c2ccccc21	-	-	-	.	.	.	.	.
SMILES	VDR inh	GLS inh	GCN5L2 inh	PKM2 activator	PLK1 PBD block	Mito fusion act	TbPYK confirm	TbPYK orthogonal
CC1(C)CC(=O)C(CSC(=O)c2ccccc2)C(=O)C1	.	-	.	.	9.47µM	.	5.62µM	14.1µM
Clc1ccc(N=c2ssnc2Cl)cc1	25.1µM	-	14.1µM	-	1.89µM	-	7.94µM	10µM
Cc1ccc(N2CC3=C(C2=O)C(c2ccc(Br)cc2)NC(=O)N3C)cc1 (stereo not given)	-	-	-	.	.	.	.	.
CC(C)[C@@H]1NC(=O)[C@H](CCCCN)NC(=O)[C@@H](Cc2c[nH]c3ccccc23)NC(=O)[C@H](Cc2ccc(O)cc2)NC(=O)[C@@H](NC(=O)[C@H](N)Cc2ccccc2)CSSC[C@@H](C(=O)N[C@@H](Cc2c[nH]c3ccccc23)C(N)=O)NC1=O	-	.	-	.	.	.	.	.
C=CC[C@](C)(Nc1ccc(OC)cc1)C(=O)OCC	-	.	.	.	.	.	.	.
CC(C)(C)OC(=O)N1O[C@H]2CC1[C@@H]1[C@@H]2N=NN1CCc1ccncc1	-	-	-	.	-	.	7.9µM	14µM
CC(C)(C)c1ccc(S(=O)(=O)N2CCN(c3nc(-c4ccccc4)nc4ccccc34)CC2)cc1	-	.	.	.	.	.	.	.
C=CCN1C(=O)/C(=c2\sc3nc(=O)c(Cc4ccccc4Cl)nn3c2=O)c2ccccc21	35.5µM	-	-	-	11.9µM	-	35.5µM	39.8µM
COc1cc(/C=C2\C(=O)NN(c3ccccc3)C2=O)ccc1OCC(N)=O	.	.	-	.	.	-	.	.
CN1C(=O)/C(=C/c2coc3ccc(O)cc3c2=O)SC1=S	-	-	-	-	-	-	.	.
CCc1ccccc1NC(=O)C1CCN(c2nn3c(=O)cc(C)nc3s2)CC1	-	-	-	.	.	.	.	.
CCc1nc2c(OCc3ccc4c(c3)OCO4)cccn2c1N(C=O)Cc1ccccc1	.	-	.	.	-	.	.	.
Nc1sc2c(c1C(=O)NC1CCS(=O)(=O)C1)CCCC2 (stereo not given)	?	-	-	-	27µM	-	14µM	16µM
Oc1cc(O)cc(/C=C/c2ccc(O)c(O)c2)c1	-	?	?	.	-	?	11.2µM	?
Cn1cc(-c2nc3cnc(OCc4ccccc4)nc3n(CCC#N)c2=O)c2ccccc21	-	.	-	.	.	.	.	.
Fc1ccc(N=c2ssnc2Cl)c(F)c1	35.5µM	?	7.94µM	-	1.68µM	-	28.2µM	31.6µM
O=C1c2sc3nc4n(c(=O)c3c2CCC1Br)CCCCC4 (stereo not given)	?	-	-	-	-	-	3.98µM	5.62µM
CCc1ccccc1N1CSC2=C(C#N)C(c3ccccc3F)CC(=O)N2C1 (stereo not given)	?	-	?	-	19µM	-	1.1µM	1.8µM
Cc1cc(N2CCOCC2)ccc1/C=C1/SC(=O)NC1=O	-	-	-	-	-	-	?	40µM
CCCCN1C[C@H](C)[C@@H](CC(=O)NC)C1=O	.	-	.	.	-	.	.	.
Fc1cccc(Cc2c(-c3ccco3)nc3ccc(Cl)cn23)c1	.	?	.	.	24µM	.	-	?
COC(=O)C/C=C/[C@@H](C)[C@H](NC(=O)OCC(Cl)(Cl)Cl)c1cccc(OC)c1	-	.	.	.	.	.	.	.
O=C(Nc1ccccc1)c1nnsc1S(=O)c1ccc(Cl)cc1 (stereo not given)	?	?	-	-	0.474µM	-	15.8µM	14.1µM
CCOc1ccc(NC(=S)Nc2ccc(Br)cc2Cl)cc1	-	-	-	-	-	-	.	.
